According to PubChem BioAssay AID2384 (Southern Research Specialized Biocontainment Screening …, 2010):
The campaign covered roughly 2,300 compounds. About 1,100 (48%) were called active. How the calls were made is not given here. The set was probably picked from earlier hits. The list shows a part of the results. Measured potencies and affinities stand elsewhere.

Assay: inhibitors in S. typhi counter-screen strain, dose response, counter-screen for PhoP regulon inhibitor project, fluorescence, 4 h (AID 2384)
Conditions: S. typhi GFP reporter counter-screen; series mostly up to 150 µM

| SMILES | inhibition |
| --- | --- |
| Nc1nc(N2CCN(c3ccccn3)CC2)nc2ccccc12 | inactive |
| Cc1ccc(Cn2c(=N)c(C(=O)NCCN3CCOCC3)cc3c(=O)n4ccccc4nc32)cc1 | inactive |
| CCOc1ccccc1NC(=O)CSc1nc(N)c(C#N)cc1C#N | inactive |
| CN1CCc2nc(SCC(=O)Nc3cccc(F)c3)c(C#N)c(-c3cccs3)c2C1 | inactive |
| COCCn1c(SCC(=O)Nc2nnc(C)s2)nnc1-c1c[nH]c2ccccc12 | inactive |
| N#CCCn1ncc2ccccc21 | inactive |
| C=CCOC(=O)C1=C(C)NC2(O)c3ccccc3C(=O)C12O (stereo not given) | inactive |
| COC(=O)c1ccc(Cn2cnc3ccccc3c2=O)cc1 | inactive |
| N#C/C(=C\c1ccc[nH]1)C(=O)NC1CC1 | inactive |
| O=c1c2ccccc2nc2n1CCc1c-2[nH]c2ccccc12 | inactive |
| CC1(C)Oc2ccc3ccc(=O)oc3c2/C(=C/NCCN/C=C2\C(=O)C(C)(C)Oc3ccc4ccc(=O)oc4c32)C1=O | inactive |
| Cn1nnnc1SCC(=O)Nc1ccccc1-c1ccccc1 | inactive |
| CC1CCN(C(=O)CSc2nnc(Cc3cc(=O)[nH]c(=O)[nH]3)n2-c2ccc(Cl)cc2)CC1 | inactive |
| Cn1c(CCN2CCN(c3ccccn3)CC2)nc2cc(NC(=O)COc3ccccc3)ccc21 | inactive |
| CCOC(=O)N1CCC(=NNc2ccnc3cc(Cl)ccc23)CC1 | inactive |
| O=C(c1ccc2c(c1)[nH]c(=S)n1c3ccccc3nc21)N1CCN(c2cccc(Cl)c2)CC1 | inactive |
| O=C(CSc1ccccn1)N/N=C/c1c[nH]c2ccccc12 | inactive |
| C(=N\Nc1nc2ccccc2[nH]1)/c1ccc2ncccc2c1 | inactive |
| Cn1cnnc1SCC(=O)Nc1ccc2nc(SCc3ccccc3)sc2c1 | inactive |
| COC(=O)CC1C(=O)NCCN1C(=O)CSc1nc2ccc([N+](=O)[O-])cc2s1 (stereo not given) | inactive |
| CCN1C(=O)N/C(=C/c2cc(C)n(Cc3ccccc3)c2C)C1=O | inactive |
| CC(=O)Nc1ccc(NC(=O)CSc2ccc(-c3ccco3)nn2)cc1 | inactive |

| SMILES | inhibition |
| --- | --- |
| Cc1cccc(OCC(=O)Nc2nonc2NC(=O)COc2cccc(C)c2)c1 | inactive |
| O=C(c1cc2c(s1)-c1ccccc1S(=O)(=O)C2)N1CCN(Cc2ccccc2)CC1 | inactive |
| CN1CCN(c2ccccc2NC(=O)c2sc3ccccc3c2Cl)CC1 | inactive |
| Cc1cc(C=O)c(O)cc1O | inactive |
| O=C(NCc1ccccc1)c1ccc(CNc2c(N3CCCC3)c(=O)c2=O)cc1 | inactive |
| COc1ccc(NC(=O)Cn2c(=O)oc3cc(S(=O)(=O)N4CCCC4)ccc32)c(OC)c1 | inactive |
| NC1=NC(c2cccc(O)c2)n2c(nc3ccccc32)N1 (stereo not given) | inactive |
| NC1=NC2(CCCCC2)n2c(nc3ccccc32)N1 | inactive |
| CCOC(=O)c1cnn2c1[nH]c(=O)c1ccccc12 | inactive |
| NC(=O)c1cc(S(=O)(=O)Nc2cccc(F)c2)co1 | inactive |
| COC(=O)c1cc2nc(-c3ccccc3)cc(C)n2n1 | inactive |
| CNc1ccc(SC#N)cc1 | inactive |
| CCOC(=O)Cc1nn(C)c(=O)c2ccccc12 | inactive |
| O=S1(=O)CC=C(CSc2nc3ccccc3[nH]2)C1 | inactive |
| CC(=O)N1CSCC1C(=O)N1CCN(c2ccc(N3CCOCC3)nn2)CC1 (stereo not given) | inactive |
| CCOC(=O)C(NC(C)=O)(Nc1cccc(F)c1)C(F)(F)F (stereo not given) | inactive |
| O=C(NC1(C(F)(F)F)C(=O)Nc2c1c(=O)[nH]c(=O)n2-c1ccccc1)c1ccncc1 (stereo not given) | inactive |
| C=CCn1c(C)c(C(C)=O)c(N2CCCC2)nc1=S | inactive |
| NC(=O)CN1N=C(c2cc(Cl)sc2Cl)CSC1=O | inactive |
| COCCN1CC(=O)N2C(c3cccc(OC)c3)c3[nH]c4ccccc4c3C[C@H]2C1=O (stereo not given in full) | inactive |
| N=c1c(C(=O)NCC2CCCO2)cc2c(=O)n3ccccc3nc2n1Cc1ccc(Cl)cc1 (stereo not given) | inactive |
| COc1ccc(C)cc1NC(=O)C1CCN(S(=O)(=O)c2c(C)noc2C)CC1 | inactive |

| SMILES | inhibition |
| --- | --- |
| COc1cccc(C(c2c(C)[nH]n(-c3ccccc3)c2=O)c2c(C)[nH]n(-c3ccccc3)c2=O)c1O | inactive |
| CCOc1ccccc1-c1cc(-c2ccccc2)nc2c1c(=O)n(C)c(=O)n2C | inactive |
| O=C(NCc1ccco1)C1CCN(C(=O)c2cc3sccc3n2Cc2ccc(Cl)cc2)CC1 | inactive |
| Nc1nc(SCC(=O)N2CCCC2)[nH]c(=O)c1NC(=O)c1cccs1 | inactive |
| Clc1ccc(OCc2nc(-c3ccc(Br)o3)no2)cc1 | inactive |
| CCOc1ccc(-c2ccc(SCC(=O)N3CCOCC3)nn2)cc1 | inactive |
| NC(=O)c1ccc[n+]([C@H]2O[C@@H](COP(=O)([O-])OP(=O)(O)OC[C@H]3O[C@@H](n4cnc5c(N)ncnc54)[C@H](O)[C@@H]3O)[C@H](O)[C@@H]2O)c1 | inactive |
| CN1CCCN(C(=O)COc2ccc(F)cc2Cl)CC1 | inactive |
| Cc1cc(NC(=O)COC(=O)c2cccc(S(=O)(=O)N(C)C3CCCCC3)c2)no1 | inactive |
| COC(=O)c1sccc1NC(=S)NCc1ccc(Cl)cc1 | inactive |
| COC(=O)CNc1n[nH]c(=S)[nH]c1=O | inactive |
| NC1=C(Br)C(=O)c2ccccc2C1=O | inactive |
| C/[N+]([O-])=C1\Cc2ccccc2C1=O | inactive |
| Clc1ccc2c(NCc3ccccn3)ccnc2c1 | inactive |
| O=C(NCc1cccs1)C(=O)NCC(c1ccco1)N1CCN(c2ccc(F)cc2)CC1 (stereo not given) | inactive |
| CCC(=O)N1CCc2cc(S(=O)(=O)NCCCN3CCN(Cc4ccccc4)CC3)ccc21 | inactive |
| COc1ccc(NC(=O)C(Cc2ccccc2)n2cccc2)cc1 (stereo not given) | inactive |
| CC(C)NC(=O)c1cc(-c2ccc(Br)cc2)on1 | inactive |
| CC(=O)NCc1ccc(C(=O)CCl)cc1 | inactive |
| Cc1c(C)n(C)c2ccc(C(=O)NCc3cccs3)cc12 | inactive |
| COc1ccc(Cl)cc1NC(=O)CCN1CCOCC1 | inactive |
| O=C(NCCCN1CCOCC1)C(C(=O)c1ccccc1)n1ccccc1=O (stereo not given) | inactive |

| SMILES | inhibition |
| --- | --- |
| CCCC1(c2ccccc2)NC(=O)N(CC(=O)Nc2cc(S(=O)(=O)N3CCOCC3)ccc2Cl)C1=O (stereo not given) | inactive |
| COc1ccc(C(=O)C2CCN(CC(=O)Nc3cc(C)cc(C)c3)CC2)cc1 | inactive |
| COCCNC(=O)c1cccc(OC2CCN(Cc3ccccc3C)CC2)c1 | inactive |
| Cc1ccc(C)c(NC(=O)CSc2nnc([C@@H](N)Cc3c[nH]c4ccccc34)o2)c1 | inactive |
| O=C(O)c1ccc(CSc2nnnn2C2CCCCC2)cc1 | inactive |
| COCCNC(=O)CN(C(=O)CCC(=O)Nc1ccccn1)c1ccc(F)c(Cl)c1 | inactive |
| COCCN1C(=O)C(=O)/C(=C(/O)c2cccc(OC)c2)C1c1ccncc1 (stereo not given) | inactive |
| Cc1ccc(CCN2C(=O)CCC2(C)C(=O)NC2CCCC2)cc1 (stereo not given) | inactive |
| FC(F)(F)c1ccccc1NC1=NCCC1 | inactive |
| CCN(CC)CC#CC(C)OCOCC#CCOC (stereo not given) | inactive |
| Cc1ccc2[nH]cc(CCNC(=O)c3cccnc3)c2c1 | inactive |
| Cc1cc(C)cc(CSc2nnc(C)c(=O)[nH]2)c1 | inactive |
| COC(=O)c1c(-c2cccc(C)c2)csc1N | inactive |
| COC(=O)c1cc2ccsc2n1CC(=O)N(C)c1ccccc1 | inactive |
| COc1c(Br)cc2c(C)c(C(=O)N3CCOCC3)oc2c1Br | inactive |
| Cn1c(=O)cc(SCC(=O)N2CCN(C3CCCCC3)CC2)c2ccccc21 | inactive |
| COc1ccccc1C(=O)N1CC2(C)CC1CC(C)(C)C2 (stereo not given) | inactive |
| NC(=O)COc1c(-c2ccco2)oc2ccccc2c1=O | inactive |
| O=C(NCc1ccc2c(c1)OCO2)c1ccc2c(c1)C(=O)N(Cc1cccnc1)C2=O | inactive |
| Cc1ncc(CC(=O)n2cc(C(=O)c3cc(F)ccc3O)cn2)s1 | inactive |
| CCC(C)n1c(SCC(=O)NCc2ccco2)nnc1-c1cccc(S(=O)(=O)N2CCOCC2)c1 (stereo not given) | inactive |
| COc1cc(C)c(Cl)cc1S(=O)(=O)n1cnc(C)c1 | inactive |

| SMILES | inhibition |
| --- | --- |
| CC1CC(C)CN(C(=O)c2ccc(NC(=O)c3ccc(=O)[nH]c3)cc2)C1 (stereo not given) | inactive |
| COc1cccc(NC(=O)N2CCCC(C(=O)Nc3ccccc3OC)C2)c1 (stereo not given) | inactive |
| COc1ccccc1NC(=O)CSC1CC(=O)N(c2ccc3c(c2)OCO3)C1=O (stereo not given) | inactive |
| CN(C)/C=N/c1ncc(C(=O)c2ccc(Cl)cc2)s1 | inactive |
| CCN(CC)CCCCCCCCOC(=O)c1cc(OC)c(OC)c(OC)c1 | inactive |
| CCn1cc(C(=O)NCCc2ccccc2)c(=O)c2cc(F)c(N3CCN(C)CC3)cc21 | inactive |
| CSc1ccc(NC(=O)C(C)N2CCN(C)CC2)cc1 (stereo not given) | inactive |
| O=C(CCc1nc2ccccc2s1)NC1CCOC1=O (stereo not given) | inactive |
| CCOc1ccc2nc(NC(=O)C3=NNC(=O)CC3)sc2c1 | inactive |
| CCCCn1cnc2cc(NCc3cccc(OC)c3O)ccc21 | inactive |
| COc1ccc(C(=O)NNS(=O)(=O)c2ccccc2)cc1OC | inactive |
| Cc1ccc(S(=O)(=O)NC(C)(C)CSc2nnc(N)s2)cc1 | inactive |
| Cc1ccc(C)c(SCC(=O)Nc2ccc(S(=O)(=O)Nc3ncccn3)cc2)c1 | inactive |
| CC(=O)Nc1ccc(S(=O)(=O)Nc2nc3ccccc3nc2Nc2cccc(S(N)(=O)=O)c2)cc1 | inactive |
| COC(=O)NNS(=O)(=O)c1ccc(C)cc1 | inactive |
| Cc1cc(C)c(S(=O)(=O)Nc2cccnc2)c(C)c1 | inactive |
| Cc1cccc(NCN2C(=O)c3ccccc3C2=O)c1 | inactive |
| CCOc1ccccc1NC(=O)NS(=O)(=O)c1ccc(C)cc1 | inactive |
| O=C(COC(=O)CNC(=O)c1ccccc1)Nc1ccc(F)c([N+](=O)[O-])c1 | inactive |
| CCOc1ccc(C2CC(=O)NC(SCC(=O)OC)=C2C#N)cc1 (stereo not given) | inactive |
| COc1cc(S(=O)(=O)N2CCN(C(=O)c3ccco3)CC2)c(OC)cc1C | inactive |
| COc1ccc(-n2nnc3c(SCC(=O)N4CCCc5ccccc54)ncnc32)cc1 | inactive |
